Screening results (PubChem BioAssay)
MARV entry inh = Marburg virus entry inhibition | Potency, µM (doses to about 37.8 µM), most hits filed as inhibitors | 1.8% of 300,000 active | Marburg virus pseudotyped entry inhibition, cell reporter; calls by dose curve; tested in HEK293 cells
FMDV antiviral = foot and mouth disease virus antiviral activity | FMDV antiviral cell-based qHTS | Potency, µM (doses to about 57.9 µM), hits mostly inhibitors | 1.2% of 410,000 active | AID 1159524; calls by dose curve; tested in HEK293T cells; further: read-out not given here; nearly all actives have a fitted effect of over 45% in size
Lassa entry inh = Lassa virus entry inhibition; Lassa virus pseudotype entry inhibition, cell reporter; Potency, µM (doses to about 37.9 µM), most hits filed as inhibitors; 1.2% of 300,000 active; calls by dose curve; tested in HEK293 cells; further: nearly all actives have a fitted effect of over 50% in size
VACV mCherry inh = vaccinia inhibition (mCherry reporter); Vaccinia virus mCherry reporter infection, fluorescence; Potency, µM (top dose mostly 36.5 µM), most hits filed as inhibitors; 0.63% of 310,000 active; AID 720579; calls by dose curve; tested in A549 cells; further: nearly all actives have a fitted effect of over 35% in size
Vaccinia Venus = vaccinia inhibition (Venus reporter); Vaccinia virus Venus reporter expression, fluorescence; Potency, µM (highest dose often 36.5 µM), actives largely listed as inhibitors; 0.46% of 330,000 active; AID 720580; calls by dose curve; tested in A549 cells; further: nearly all actives have a fitted effect of over 30% in size
HCMV inh = inhibitors of human cytomegalovirus. HFF cells, HCMV-luciferase reporter, 72 h; hits give low values. activity change, negative = inhibition, % at 57.5 µM. 4.5% of 410,000 active; in the data active means activity change below about -60%; inconclusive means no clear call, values can overlap the other calls; inactive means above about -39%
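Luciferase read-out from HCMV-luciferase-infected HFFs (MOI 1 PFU/cell) 72 h post infection at 37C; compounds added after 16 h cell attachment; activity normalized between buffer-only basal and Salinomycin (10uM) inhibitor controls.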
Numbers stand for hits; – = inactive; ? = inconclusive; · = no result shown. Only some compounds are listed: those with a hit (about 6.5% of all), similar ones and a draw of the others.

SMILES | MARV entry inh | FMDV antiviral | Lassa entry inh | VACV mCherry inh | Vaccinia Venus | HCMV inh
O=C(C=Cc1ccccc1Cl)c1ccccc1 | ? | – | – | – | – | –
COc1cc(OC)cc(-c2cc3nc(C)c(CCC(=O)Nc4ccc(C(C)=O)cc4)c(C)n3n2)c1 | ? | ? | ? | – | – | ?
CC(=O)OC[C@H]1O[C@@H](ON=C[C@@H](C)[C@H](OCc2ccccc2)C(C)C)[C@@H](OC(C)=O)[C@@H](OC(C)=O)[C@@H]1OC(C)=O | ? | · | – | · | · | ·
O=C(C1=C[C@H](c2ccc(Br)cc2)C[C@H](OCCCCO)O1)N1CCN(Cc2ccc3c(c2)OCO3)CC1 | · | – | · | ? | ? | ·
CN(C)/C=C(/C(=O)c1ccc(Cl)cc1)S(C)(=O)=O | ? | – | – | – | – | -103
O=C(/C=C/c1ccc(Cl)cc1)NCc1cccs1 | – | – | 5.8µM | – | – | –
CC(=O)N1CCN(Cc2nc3cc(NC(=O)COc4cccc(C)c4)ccc3n2C)CC1 | ? | ? | – | ? | – | -63
O=[N+]([O-])c1cc(/C=N/NC(=S)Nc2ccccc2Cl)ccc1Cl | 8.9µM | – | ? | ? | ? | –
CCn1c(C(=O)N2CCC(C(=O)N3CCN(c4cccc(C)c4C)CC3)CC2)cc2sccc21 | ? | ? | · | – | ? | ?
Cc1nc(SCC(=O)NCCc2ccccc2)c2c(=O)n(C)c(=O)n(C)c2n1 | – | – | – | – | – | –
COc1ccc(-c2c(C)[nH]n3c(=O)c(Cc4ccccc4)c(C)nc23)cc1OC | 7.9µM | – | ? | – | – | –
Cc1ccccc1C(=O)Nc1cc2c(cc1N1CCOCC1)n(C)c(=O)n2C | – | – | – | – | – | –
Cc1ccc(NC(=O)Cn2c(=O)c(CNc3ccccc3)cc3cc4c(cc32)OCCO4)cc1 | · | – | – | – | – | –
O=C(NCCO)c1ccc(Oc2ccc(C(F)(F)F)cc2[N+](=O)[O-])cc1 | – | – | – | – | – | –
C[C@@H]1CN([C@H](C)CO)C(=O)c2cc(NS(=O)(=O)c3ccc(F)cc3)ccc2O[C@@H]1CN(C)Cc1ccc(Cl)c(Cl)c1 | · | ? | · | ? | 10µM | –
Cc1coc2cc3oc(=O)c(CCC(=O)NCc4ccccc4Cl)c(C)c3cc12 | – | – | – | – | – | –
Cc1oc(-c2ccc(C(=O)NCc3ccc(Cl)cc3)cc2)nc1CS(=O)(=O)c1ccccc1 | · | – | – | – | – | -69.1
Cc1ccc(-n2nc3c([n+]2[O-])CCc2c-3no[n+]2[O-])cc1 | ? | – | ? | · | · | -78
COc1ccc(NC(=O)CCc2c(C)nc3c(c2C)c(=O)n(C)c(=O)n3C)c(OC)c1 | – | ? | – | – | – | -76
Cc1cnc2ccc(I)cc2c1/C=C/c1ccc(N(C)C)cc1 | · | · | · | – | – | ·
CCCOc1cccc(C2c3c(oc4ccc(F)cc4c3=O)C(=O)N2CCc2ccc(OC)cc2)c1 (centres undefined) | – | – | – | ? | ? | –
Cc1ccc(NC(=O)COc2cccc(C)c2C)cc1S(=O)(=O)N1CCCCCC1 | ? | ? | 11.2µM | – | – | ?
COc1ccc2[nH]cc(CCN=C(NC(=O)c3ccccc3F)Nc3nc(C)cc(C)n3)c2c1 | ? | – | ? | – | – | -66
Cc1cccc(-n2c(-c3ccco3)nc3c(cnn3-c3ccc(F)cc3)c2=O)c1 | – | – | – | – | – | -65
C=C1N(S(=O)(=O)C(F)(F)F)CCC12CN(Cc1ccccc1)c1ccccc12 (centres undefined) | · | · | · | · | · | –
SMILES | MARV entry inh | FMDV antiviral | Lassa entry inh | VACV mCherry inh | Vaccinia Venus | HCMV inh
CSCC[C@H](NC(=O)[C@@H]1Cc2ccccc2CN1)C(=O)NC[C@H]1CC[C@H](C(=O)O)CC1 | · | – | · | · | · | –
COc1cc(/C=C\c2ccc(OC)cc2OC)cc(OC)c1 | · | – | · | · | · | ·
OC[C@@H](O)COc1cccc2ccccc12 | · | – | · | · | · | ·
COc1cccc(N2CCN(C(=O)c3ccc4c(Cl)c5c(nc4c3)CCCC5)CC2)c1 | – | ? | ? | – | – | -75.5
C[C@@H]1CN([C@@H](C)CO)C(=O)c2cc(Br)cnc2O[C@H]1CN(C)C(=O)Nc1ccc2c(c1)OCO2 | · | – | · | – | – | –
COc1ccc(NC(=O)c2nc3nc(C)cc(C(F)F)n3n2)c(C)c1 | ? | – | – | – | – | –
Cc1cccc(NC(=O)CSCC(=O)N(CCC(C)C)c2c(N)n(Cc3ccccc3)c(=O)[nH]c2=O)c1 | ? | – | 10µM | – | – | –
COc1ccc2nc(C)cc(SCC(=O)N/N=C/c3ccc(O)c(O)c3)c2c1 | ? | ? | – | – | – | ?
COc1ccc(OC)c(NC(=O)Cc2nn(C)c(=O)c3ccccc23)c1 | ? | ? | – | – | – | ?
COC(=O)c1ccccc1C(=O)N1CCOc2ccc(CN3CCN(c4ccccn4)CC3)cc2C1 | · | – | · | – | – | ·
C=CCN(c1ccccc1)S(=O)(=O)c1cccc(C(=O)N(CC)CC(=O)Nc2c(F)cccc2F)c1 | ? | – | 17.8µM | – | – | –
COc1ccc(C(C)=O)cc1CN1C(=O)C(C)ON=C1c1ccccn1 (centres undefined) | · | – | · | – | – | –
Cc1noc(C)c1CSc1nc2[nH]ncc2c(=O)n1-c1ccccc1 | ? | – | 4µM | ? | ? | –
COc1ccc(C(=O)OCC(=O)N2CCN(S(=O)(=O)c3ccc(C)cc3)CC2)cc1[N+](=O)[O-] | · | – | · | · | · | –
O=C(NCCCN1CCN(c2ccccc2F)CC1)C1CCN(S(=O)(=O)c2cccs2)CC1 | – | ? | – | · | · | -68
Cc1ccc([N+](=O)[O-])cc1 | · | – | · | – | – | –
O=C(NCC(c1ccco1)N1CCc2ccccc2C1)c1ccc(Cl)c([N+](=O)[O-])c1 (centres undefined) | – | – | ? | – | – | –
O=C(CSc1nc(-c2ccccc2)[nH]c1-c1ccccc1)Nc1ccc2c(c1)OCO2 | ? | ? | ? | – | – | -109
Fc1ccc(-c2noc3ncnc(NCC4CCN(Cc5ccc(Cl)cc5)CC4)c23)cc1 | · | – | ? | – | – | -65
CC(C)(C)Cc1c(-c2ccccc2)nc2ccc(Cl)cn12 | · | – | · | – | – | –
Cc1cccc2cc(CN(C(=O)c3ccc(-c4ccc(F)cc4)cc3)C3CC3)c(N3CCC(O)CC3)nc12 | · | – | · | ? | – | ·
Cc1cc(NN=Cc2ccccn2)nc2ccccc12 | · | · | · | · | · | -100
CCCCCCN1C[C@H](O)[C@@H](n2cc(C3CC3)nn2)C[C@H]1c1ccccc1 | · | · | – | · | · | ·
Cc1ccc(Cc2c(C)c(C#N)c3[nH]c4ccccc4n3c2=O)cc1 | · | ? | · | · | · | –
CCCCc1ccc(S(=O)(=O)N[C@H]2CC[C@@]34CCCN3C(=O)CCC[C@H]4[C@H]2CCC)cc1 | · | · | · | · | · | –
O=C(COc1ccc(Cl)cc1Cl)NN=C1c2ccccc2-c2ccccc21 | – | ? | ? | – | – | -61
Cc1cc(C)cc(C(=O)Nc2ccc(N3CCN(C(=O)c4ccco4)CC3)cc2)c1 | – | ? | ? | – | – | –
CC(C)n1cc(CN2CCCC(C(=O)Nc3cccc(-c4cc5ccccc5[nH]4)c3)C2)cn1 (centres undefined) | ? | ? | 7.08µM | 11.2µM | ? | –
